Measurements published in PubChem BioAssay AID1209 (Sanford-Burnham Center for Chemical Genomics, 2008).
The campaign covered roughly 190,000 compounds. About 810 (0.43%) were called active. Cut-off read from the data, not from the text of the source: active = inhibition above about 50%; inactive = the rest. For the sample, actives were picked, then their nearest neighbours and some compounds at random.

Each compound was assayed against Mannose-6-phosphate isomerase (Homo sapiens) (UniProt P34949) (assay: inhibitors of human PMI, primary screen, biochemical, fluorescence intensity, coupled assay (AID 1209;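 note: plate controls were DMSO vehicle for no effect and wells lacking substrate for full effect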)). Conditions: purified PMI enzyme, at 20 µM, active compounds read high.
Sequence of Mannose-6-phosphate isomerase (Homo sapiens) (P34949 whole entry, looked up): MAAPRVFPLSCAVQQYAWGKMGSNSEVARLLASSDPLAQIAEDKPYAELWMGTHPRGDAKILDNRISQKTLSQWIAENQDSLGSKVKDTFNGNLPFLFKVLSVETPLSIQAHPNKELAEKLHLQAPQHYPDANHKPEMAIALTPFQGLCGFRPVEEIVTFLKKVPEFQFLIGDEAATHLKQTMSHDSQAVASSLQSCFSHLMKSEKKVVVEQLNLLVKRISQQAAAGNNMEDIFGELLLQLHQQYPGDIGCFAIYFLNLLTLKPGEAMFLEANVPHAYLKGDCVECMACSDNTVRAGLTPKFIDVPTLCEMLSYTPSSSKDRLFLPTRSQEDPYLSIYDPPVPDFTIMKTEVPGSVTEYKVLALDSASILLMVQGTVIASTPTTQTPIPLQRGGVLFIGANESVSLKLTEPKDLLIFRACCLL

| SMILES | inhibition |
| --- | --- |
| CCOc1ccc(NC(=O)CSc2nnc(-c3ccccn3)n2C)cc1 | 2.1% (inactive) |
| C/C(=N\NC(=O)Cc1ccccc1)c1cccs1 | 9.1% (inactive) |
| CCOC(=O)c1sc(=S)n(-c2cccc(OC)c2)c1N | 63.2% (active) |
| O=C(CN1C(=O)C2C3C=CC(C3)C2C1=O)Nc1ccc(F)cc1 (centres undefined) | 0.9% (inactive) |
| CC(C)c1ccc(C2=C(O)c3ccccc3C(=O)C2=O)cc1 | -3.9% (inactive) |
| Cc1cc2n(n1)SC(Nc1ccccc1)N2 (centres undefined) | 24.7% (inactive) |
| COC(=O)c1sccc1NC(=O)CSc1ccccc1N | 12.4% (inactive) |
| CN1CCc2cccc3c2[C@H]1Cc1ccc(O)c(O)c1-3 | 79.7% (active) |
| O=C(CSc1nnc(-c2ccccc2)c(-c2ccccc2)n1)NC1CCS(=O)(=O)C1 (centres undefined) | -3.8% (inactive) |
| Cc1nn(-c2ccccc2)c(N)c1Sc1cccc([N+](=O)[O-])c1 | 5.2% (inactive) |
| COc1ccc(C(=O)NCc2ccccc2)cc1Br | 1.4% (inactive) |
| CCN(CC)C(=O)CSc1nnc(COc2ccc(OC)cc2)n1N | 1.7% (inactive) |
| C=CCn1c(SCC(=O)Nc2nc(C)cs2)nnc1C(NC(=O)c1ccccc1)C(C)C (centres undefined) | 5.4% (inactive) |
| CC(C)(C)CC(C)(C)NC(=S)Nc1ccc2nc(-c3ccccn3)c(-c3ccccn3)nc2c1 | -21.7% (inactive) |
| O=C(CCNc1ccc(Cc2ccncc2)cc1)c1ccc([N+](=O)[O-])cc1 | 64.4% (active) |
| CCOC(=O)C1C(=O)NC(SCC(=O)Nc2nccs2)=C(C#N)C1c1ccccc1OCC (centres undefined) | 54.2% (active) |
| Cc1ccc(C(=O)CSc2nsc(C)c2C#N)cc1 | 7.2% (inactive) |
| Cc1cccc(C(=O)Nc2ncc(CN3CCOCC3)s2)c1 | 4.7% (inactive) |
| Cc1ccc(NC(=S)C2=C(O)c3sccc3N(C)S2(=O)=O)cc1 | 56.1% (active) |
| O=C(CN1CCCCC1)NCCNc1ccc(C(F)(F)F)cc1[N+](=O)[O-] | 3.9% (inactive) |
| Cc1ccc(NC(=O)CSc2nnc(C)c(=O)n2N)cc1 | -5.9% (inactive) |
| CCOC(=O)C1CCN(CC(O)COCc2cccs2)CC1 (centres undefined) | -1.6% (inactive) |
| Cc1c(-c2ccccc2)[n+](=O)c(-c2ccc(Cl)cc2)c(C)n1[O-] | 4.1% (inactive) |
| CCN(CC)C(=O)C1=C(C)NC(=S)NC1c1cccs1 (centres undefined) | -9% (inactive) |
| COc1ccc(S(=O)(=O)/N=C2/C=CC(=O)C(C)=C2C)cc1 | 14.5% (inactive) |
| O=c1nc(-c2ccccc2)c2ccccc2[nH]1 | 10.3% (inactive) |

| SMILES | inhibition |
| --- | --- |
| CC(=O)N(C)c1nnc(-c2ccccn2)s1 | -0.7% (inactive) |
| COc1ccccc1NS(=O)(=O)c1cc(N)ccc1N1CCCCC1 | 67.5% (active) |
| C=CCNc1ccc(F)c(F)c1N1CCCCCC1=O | 4.8% (inactive) |
| N#Cc1cn(CCOC(=O)c2cccc(C(F)(F)F)c2)c(=O)[nH]c1=O | 4.3% (inactive) |
| COc1ccc(-c2[nH]c3ccccc3c2SCCNC(=O)c2ccccc2)cc1 | 7.4% (inactive) |
| O=C(CCNc1ccc(Cc2ccncc2)cc1)c1cccc([N+](=O)[O-])c1 | 43.5% (inactive) |
| CC(=O)Nc1ccc(/C(C)=N/NC(=O)c2ccccc2Cl)cc1 | 5.1% (inactive) |
| O=C(O)c1ccc2c(c1)C(=O)N(c1cccc(-c3nc4ccccc4s3)c1)C2=O | 102% (active) |
| COC(=O)C1=C(NC(=O)c2ccccc2C)CCS1 | -17.4% (inactive) |
| Cc1nnc(Sc2cc(NCCO)c([N+](=O)[O-])c3nonc23)s1 | -0.7% (inactive) |
| O=C(Nc1ccc([N+](=O)[O-])cc1)Nc1ccc(N2CCOCC2)c2nonc12 | 34.2% (inactive) |
| FC(F)(F)c1cccc(OCCOCCn2cncn2)c1 | 3.9% (inactive) |
| Cc1cc([N+](=O)[O-])nn1CCCC(=O)NCc1ccc(F)cc1 | -9.8% (inactive) |
| CCOc1ccc(Cn2nnc(C(=O)Nc3cc(C)cc(C)c3)c2N)cc1 | 18.5% (inactive) |
| O=C(O)c1ccc(-c2nc(-c3ccc(Cl)c(Cl)c3)cs2)cc1 | -3.3% (inactive) |
| Cc1ccc(C(=O)c2coc3c2C(=O)C(=O)c2ccccc2-3)cc1 | 72.9% (active) |
| CCCCNC(=O)CC1S/C(=N/N=C/c2ccc(OC)cc2)NC1=O (centres undefined) | -7.8% (inactive) |
| CCNc1nc(CSc2ccccc2)nc2sc(C)c(C)c12 | 30.5% (inactive) |
| c1ccc(CNc2ncnc3nc[nH]c23)nc1 | 8.8% (inactive) |
| O=C(CN1c2cccc3cccc(c23)S1(=O)=O)N1CCOCC1 | 1% (inactive) |
| CCCCCCCNC(=O)COc1ccc2c(c1)C(=O)CC(C)(C)O2 | 2.9% (inactive) |
| CC1CCN(CC(=O)N2c3ccccc3CC2C)CC1 (centres undefined) | -23.2% (inactive) |
| O=[N+]([O-])c1cc2oc3c(c2c(C=NCc2ccccc2)c1O)CCCC3 | 6.3% (inactive) |
| CSc1nccc(Oc2cccc(C#N)c2)n1 | -4.1% (inactive) |
| COc1ccc(NS(=O)(=O)c2ccc(OCC(=O)N3CCOCC3)cc2)cc1 | 10.6% (inactive) |
| CCOC(=O)c1sc(N/N=C/c2cccc(C)c2)nc1C | 7.8% (inactive) |

| SMILES | inhibition |
| --- | --- |
| O=C1CNC(=O)c2c(nc3n2CCC3)N1 | -20.3% (inactive) |
| COc1ccc(C)cc1NC(=O)C(Sc1nnc2ccccn12)c1ccccc1 (centres undefined) | -1% (inactive) |
| COc1ccc(Cl)cc1-n1c(N)c(C(N)=O)sc1=S | 22.6% (inactive) |
| CCCCNC(=O)CSc1nc2ccccc2n1S(=O)(=O)c1ccc(Cl)cc1 | -2.1% (inactive) |
| O=C(C(=O)N1CCN(c2ccc(F)cc2)CC1)N1CCCCC1 | 9.4% (inactive) |
| COc1ccc(OC)c(NC2c3ccccc3C(=O)N2c2cccnc2)c1 (centres undefined) | -11.1% (inactive) |
| CC1Cc2ccccc2N1C(=O)CSc1nnc(-c2ccc(S(=O)(=O)N3CCOCC3)cc2)n1C (centres undefined) | -0.3% (inactive) |
| CCc1ccccc1N(C(=O)Cn1nnc2ccccc21)C(C(=O)NCCOC)c1ccco1 (centres undefined) | 3.9% (inactive) |
| CC(=O)Nc1nc(SCCCc2ccccc2)n[nH]1 | -3.1% (inactive) |
| CCn1c(SCC(=O)c2ccc(CNC(C)=O)o2)nnc1-c1cccs1 | -9% (inactive) |
| CC(=O)Oc1cccc(N2C(=O)c3ccc(C(=O)O)cc3C2=O)c1 | -31.5% (inactive) |
| O=C(O)CC1S/C(=N/N=C/c2ccc(-c3ccccc3[N+](=O)[O-])o2)NC1=O (centres undefined) | 68.4% (active) |
| Cc1sc(/N=C/c2c(O)ccc3ccccc23)c(C#N)c1C | -6% (inactive) |
| COc1cc(CNc2ccc(N3CCCC3)cc2)ccc1OCc1ccccc1 | 86.4% (active) |
| Cc1cc2nn(-c3cccc4ccccc34)nc2cc1N | 77.5% (active) |
| Cc1ccccc1CN1N=C(/C=C/c2ccccc2)CCC1=O | -3.6% (inactive) |
| CC(C)c1ccc(CN2CC(C(=O)O)CC2=O)cc1 (centres undefined) | -7% (inactive) |
| COc1cccc(CNC(=O)CCC2CCCN(C3CCOCC3)C2)c1 (centres undefined) | 5.9% (inactive) |
| COc1ccc(N=C2SC(C(=O)N3CCN(c4ccccc4)CC3)CC(=O)N2C)cc1 (centres undefined) | 5% (inactive) |
| CCN(CC)c1ccc(NC(=O)c2ccccc2F)cc1S(=O)(=O)Nc1ccccc1OC | 15.4% (inactive) |
| O=C(O)/C=C/C(=O)Nc1ccccc1C(=O)OCC(=O)c1ccc2c(c1)OCCO2 | 108% (active) |
| COc1ccccc1NS(=O)(=O)c1cc(NC(=O)CCC2CCCC2)ccc1N1CCOCC1 | 2.1% (inactive) |
| CC(C)(C)NC(=O)NC(=O)Cn1ccsc1=N | 5.2% (inactive) |
| CCC(C)(C)n1nnnc1C(c1ccc(O)cc1)N1CCc2ccccc2C1 (centres undefined) | 12.2% (inactive) |
| Oc1ccccc1-c1csc(-c2ccccc2)n1 | 12.8% (inactive) |
| COc1ccc(C(=O)Nc2nnc(Cc3cccs3)s2)cc1OC | 7.8% (inactive) |

| SMILES | inhibition |
| --- | --- |
| COC(=O)c1ccc(NC(=S)NCCCN2CCCC2=O)cc1 | -0.7% (inactive) |
| CCOc1ccccc1N1CCN(c2nc(N)c(C#N)c(CC#N)c2C#N)CC1 | 12.6% (inactive) |
| COc1ccc(-n2c(COc3ccc(C)cc3)nnc2SCc2ccc(C#N)cc2)cc1 | 10.6% (inactive) |
| COc1ccccc1NC(=O)Cc1csc(NC(=O)c2ccccc2)n1 | 5.9% (inactive) |
| Cc1cccc2cc3c(nc12)SC(=NCC1CCCO1)N(Cc1ccco1)C3 (centres undefined) | 7.4% (inactive) |
| CC(C(=O)NCCS(=O)(=O)c1ccc(Cl)cc1)S(=O)(=O)c1ccc(Cl)cc1 (centres undefined) | -15.8% (inactive) |
| Oc1c(C(c2ccccc2)N2CCCCC2)sc2ncnn12 (centres undefined) | -8.5% (inactive) |
| COC1=C(OC)C(=O)C(CCCCCCCCCCO)=C(C)C1=O | 53.5% (active) |
| CCOC(=O)c1ccccc1Nc1cc(C)nc2nc(C)nn12 | 5.5% (inactive) |
| O=C(NNC(=O)C1CCCN(S(=O)(=O)c2cccc(F)c2)C1)C1CC1 (centres undefined) | 6.8% (inactive) |
| O=S(=O)(Nc1cc(Sc2ncn[nH]2)c(O)c2ccccc12)c1ccccc1 | 99.3% (active) |
| N#Cc1ccc(NC(=S)NC(=O)CCc2ccc(S(=O)(=O)N3CCOCC3)cc2)cc1 | 8.9% (inactive) |
| O=C(N/N=C\c1ccc(-c2ccccc2[N+](=O)[O-])o1)C1COc2ccccc2O1 (centres undefined) | 33.9% (inactive) |
| O=Cc1cn(-c2ccc(F)cc2)c2ccccc12 | 4.3% (inactive) |
| O=C(Nc1cc(S(=O)(=O)N2CCOCC2)ccc1O)c1ccc2c(c1)S(=O)(=O)c1ccccc1C2=O | 46.3% (inactive) |
| CCCCOc1ccc(-c2c(C(=O)Nc3ccccc3)c(C)[nH]c(=S)c2C#N)cc1 | 13.9% (inactive) |
| O=S(=O)(c1ccc(Br)s1)N1CCC(Cc2ccccc2)CC1 | 1.1% (inactive) |
| CC1CCCN(CCC(=O)Nc2ccc(Br)cc2)C1 (centres undefined) | -13.4% (inactive) |
| Oc1ccc(-c2csc(-c3ccccc3)n2)cc1O | 62.6% (active) |
| CN=c1scc(-c2ccccc2F)n1/N=C/c1ccc(O)c(O)c1O | 70.6% (active) |
| CCCCOc1ccc(/C=C/C(=O)NC2=Nc3ccccc3NC(C)=C2C(=O)OCC)cc1OC | 65.6% (active) |
| CC1=NC(C(F)(F)F)(C(F)(F)F)C2=C(CC(C)(C)CC2=O)N1Cc1ccco1 | 6% (inactive) |
| Cc1ccc(SCCC(=O)NCCSCc2ccco2)cc1 | 7.9% (inactive) |
| COc1cccc(NC(=S)NNC(=O)CCn2cc([N+](=O)[O-])cn2)c1 | 9.6% (inactive) |
| C/C(=N\NC(=O)CSCc1ccc(Cl)cc1)c1ccc(NC(=O)c2ccccc2)cc1 | -2.3% (inactive) |
| Nc1[nH]n2c(=O)cc(-c3ccccc3)nc2c1N=Nc1ccc2c(c1)OCO2 | 28% (inactive) |
